Measurements published in PubChem BioAssay (Tox21).
Inconclusive results are not listed. Entries that show only a call come without a potency. Unmarked numbers belong to inactive results. Calls of active or inactive are those of the source. The call rests on the fitted dose curve.

The compounds below were run against Beta-2 adrenergic receptor (Homo sapiens) (UniProt P07550) (assay: Adrenergic beta2 receptor (ADRB2) small molecule antagonists, cell-based qHTS assay (AID 1963592; further: nearly all actives have a fitted effect of over 50% in size)). Conditions: CHO-ADRB2 cells, isoproterenol-stimulated cAMP HTRF ratio, 0.5 h; series mostly up to 92.4 µM; activity change, negative = inhibition: at the top concentration.
Sequence of Beta-2 adrenergic receptor (Homo sapiens) (P07550 whole entry, looked up): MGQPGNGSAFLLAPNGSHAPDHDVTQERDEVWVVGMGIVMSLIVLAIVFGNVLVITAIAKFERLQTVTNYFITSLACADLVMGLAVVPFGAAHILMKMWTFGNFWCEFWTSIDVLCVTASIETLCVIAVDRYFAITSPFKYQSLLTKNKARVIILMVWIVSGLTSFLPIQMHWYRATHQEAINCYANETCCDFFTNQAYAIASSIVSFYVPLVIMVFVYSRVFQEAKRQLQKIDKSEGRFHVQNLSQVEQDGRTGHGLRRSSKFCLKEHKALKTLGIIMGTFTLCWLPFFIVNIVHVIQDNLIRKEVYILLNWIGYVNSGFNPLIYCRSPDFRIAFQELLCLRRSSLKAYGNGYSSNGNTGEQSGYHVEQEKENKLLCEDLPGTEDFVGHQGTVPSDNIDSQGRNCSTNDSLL
From the text: U.S. Tox21 Program National Center for Advancing Translational Sciences [NCATS] Division of Preclinical Innovation [DPI] U.S. Environmental Protection Agency [EPA] National Institutes of Environmental Health Sciences [NIEHS] National Toxicology Program [NTP] U.S. Food and Drug Administration [FDA] Tox21 Assay Overview: Beta adrenergic receptors (Beta-ARs) belong to the G-protein coupled receptor (GPCR) superfamily, includes three subtypes - beta1, beta2, and beta3. Beta1-AR is the predominant receptor subtype expressed in the heart, and beta2-AR is expressed in the kidney, lung, blood vessel and in the heart, and beta3 is found in the adipocytes. Beta1 and 2 ARs couple to Gs protein and elevate cyclic adenosine mono phosphate (cAMP), which activates protein kinase A and leads to the downstream signaling responsible for the physiological actions. Beta-AR agonists or antagonists are the most prescribed therapeutic agents for heart failure and asthma, and these were one of the first target receptors for the rational drug design. Tox21 10K compound library was screened using the cAMP-Gs dynamic assay (Cisbio Bioassays, Shelton, CT) to identify agonists/antagonists of the Gs-coupled human adrenergic, beta2 receptor (ADRB2) in the CHO-ADRB2 cell line (Codex BioSolutions, Inc. Gaithersburg, MD), which stably over-expresses ADRB2. The principle of cAMP-Gs dynamic assay is based on HTRF technology, which facilitates the fluorescence resonance energy transfer (FRET) between donor Europium cryptate and acceptor d2-labeled cAMP. The cAMP generated within cells competes with the red acceptor, d2-labled cAMP, for binding to the monoclonal anti-cAMP-cryptate (Europium donor). An increase in intracellular cAMP leads to the disruption of FRET signal, and the signal is inversely proportional to the cAMP concentration. Propranolol HCl (Sigma-Aldrich, St. Louis, MO) was used as a positive control in the screening.
Tox21 Assay Protocol Summary: CHO-ADRB2 cells were dispensed at 1,000/well in 4uL assay medium into white/solid 1536-well plates (Greiner Bio-One North America Inc., Monroe, NC) using a Multidrop Combi dispenser (ThermoFisher Scientific, Waltham, MA). The assay plates were incubated at 37C and 5% CO2 for an overnight (18-20hr). Then positive control and test compounds dissolved in DMSO were transferred to the assay plates at 23nL using a Pintool station (Wako, San Diego, CA). Following the compound and positive control transfer, 1uL agonist-stimulation mix containing 1nM Isoproterenol HCl, 100uM IBMX and 25uM Ro-20-1724 was added to each well of the assay plates using BioRAPTR Flying Reagent Dispenser (FRD, Beckman Coulter, Brea, CA). The assay plates were incubated at room temperature for 0.5hr. Then 2.5ul each d2-labled cAMP and anti-cAMP-cryptate solutions were added separately to each well of the assay plates using an FRD and the assay plates were incubated at room temperature for 1hr. The fluorescence signal was measured at two different wavelengths (665nm and 615nm) using an Envision plate reader (Perkin Elmer, Shelton, CT). Data were expressed as the ratio of 665 nm/615 nm.
Potency means the concentration at half of the fitted maximal effect.

| SMILES | Potency | activity change, negative = inhibition |
| --- | --- | --- |
| [Cl-].[Cl-].[Hg+2] | 48.3 µM (active) |  |
| CCCCCCI |  | -2.82% |
| CC(C)=CC1C(C(=O)OCN2C(=O)C3=C(CCCC3)C2=O)C1(C)C (stereo not given) | inactive |  |
| O=C(O)CCCc1ccc(N(CCCl)CCCl)cc1 | inactive |  |
| O=NN(c1ccccc1)c1ccccc1 | inactive |  |
| C=CC(=O)OCCCCCC(C)C | inactive |  |
| CNC(C)(C)Cc1ccccc1 |  | 1.9% [at 42.5 µM] |
| COc1ccc2c(c1OC)C(=O)O[C@@H]2[C@H]1c2cc3c(cc2CCN1C)OCO3 |  | -15% |
| N#CC(Cl)(Cl)Cl |  | 2.72% |
| COC(=O)c1ccccc1N | inactive |  |
| Cc1ccccc1[N+](=O)[O-] | inactive |  |
| CC(C#N)CCC#N (stereo not given) | inactive |  |
| CCN |  | -14.2% |
| CCCCCCCCCCCCCl | inactive |  |
| O=C(O)COc1cc(Cl)c(Cl)cc1Cl | inactive |  |
| C[C@H]1C(=O)O[C@@H]2CCN3CC=C(COC(=O)[C@](C)(O)[C@]1(C)O)[C@H]23 | inactive |  |
| O=S(=O)(Cl)Cl |  | -5.14% |
| CC(C)c1ccc(OP(=O)(Oc2ccc(C(C)C)cc2)Oc2ccc(C(C)C)cc2)cc1 | inactive |  |
| C=CCCl |  | -1.52% |
| O=c1[nH]c2ccccc2c(=O)o1 | inactive |  |

| SMILES | Potency | activity change, negative = inhibition |
| --- | --- | --- |
| CN(C)P(=O)(N(C)C)N(C)C | inactive |  |
| CC(O)CN1CCN(CC(=O)[O-])CCN(CC(=O)[O-])CCN(CC(=O)[O-])CC1.[Gd+3] (stereo not given) |  | 1% [at 42.5 µM] |
| CC(COc1ccc(Oc2ccccc2)cc1)Oc1ccccn1 (stereo not given) |  | 0.543% |
| ClC(Cl)=C(Cl)C(Cl)=C(Cl)Cl | inactive |  |
| O=S(=O)(c1ccc(O)cc1)c1ccc(O)cc1 | inactive |  |
| C=C(C)C(=O)OCC1CO1 (stereo not given) | inactive |  |
| O=C(O)C(F)(F)C(F)(F)C(F)(F)C(F)(F)C(F)(F)C(F)(F)C(F)(F)C(F)(F)F |  | -4.47% |
| CCCCCCCCn1sccc1=O |  | -28.8% |
| CC(C)[N+](C)(CCC(C(N)=O)(c1ccccc1)c1ccccc1)C(C)C |  | -4.93% [at 42.5 µM] |
| N#CC(Cl)Cl |  | 1.69% |
| Cc1cc(Cl)ccc1OCC(=O)O | inactive |  |
| C=C(Cl)CCl |  | 1.16% |
| COc1cc(OC)nc(Sc2cccc(Cl)c2C(=O)O)n1 |  | 14.2% |
| CCOc1cc(C=O)ccc1O | inactive |  |
| Sc1ccccc1Cl |  | 3.71% [at 42.5 µM] |
| O=C/C(Cl)=C(/Cl)C(=O)O | inactive |  |
| O=C(NCNC(=O)NC1C(=O)NC(=O)N1CO)NC1C(=O)NC(=O)N1CO (stereo not given) |  | 0.0364% |
| OCC(O)CCl (stereo not given) | inactive |  |
| C[N+](C)(C)CC(=O)[O-] | inactive |  |
| CCN(CC)C(=S)S | inactive |  |
